Records with an inconclusive call do not appear. Entries that show only a call come without a potency. Active and inactive are the calls of the source. Unless noted, the call rests on the fitted dose curve; in most records, active means well fitted curve in the direction sought with a large enough effect; inconclusive means small, poorly fitted or top-dose-only effect, or another doubt; inactive means no such curve, though single readings can be large; an effect the other way counts as inactive or inconclusive.
What was measured:
[1] = target: Cytochrome P450 3A4 (Homo sapiens) (UniProt P08684); experiment: qHTS Assay for Inhibitors and Substrates of Cytochrome P450 3A4 (AID 884); further: nearly all actives have a fitted effect of over 50% in size; further: potency means the concentration at half of the fitted maximal effect
Method in brief: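 Luminescent readout of luciferin produced by CYP3A4 (20 nM) dealkylation of Luciferin-PPXE, 25 uM (its KM). NADPH-driven reaction ran 60 min at RT after 10 min compound preincubation; data scaled to 57 uM ketoconazole as 100% inhibition.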

[2] = target: Estrogen receptor (Homo sapiens) (UniProt P03372); experiment: qHTS assay for small molecule agonists of estrogen receptor alpha signaling (AID 588514; calls by dose curve; further: nearly all actives have a fitted effect of over 70% in size)
Method in brief: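 Read-out: CCF4 fluorescence from a beta-lactamase reporter in ER-alpha-UAS-bla HEK 293 cells after 18 hrs of compound exposure at 37 C. Normalized to 20 nM 17-beta-estradiol (100%) and DMSO (0%).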

[3] = target: Peroxisome proliferator-activated receptor delta (Homo sapiens) (UniProt Q03181); experiment: qHTS assay for small molecule agonists of peroxisome proliferator-activated receptor delta signaling (AID 588534; calls by dose curve)
Method in brief: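 Titration series tested in agonist mode on beta-lactamase reporter cells; 18 hrs at 37 C after a 5 hr pre-incubation. Readout: CCF4 fluorescence, 2 hrs RT. Hill equation gives EC50 and maximal response.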

[4] = target: Vitamin D3 receptor (Homo sapiens) (UniProt P11473); experiment: qHTS assay for small molecule agonists of vitamin D receptor signaling (AID 588543; calls by dose curve)
Method in brief: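 Reporter cells (HEK293T, VDR-UAS-bla) were seeded in medium with 2% charcoal-stripped serum and incubated 5 h, then compounds in concentration series were added for 16 h at 37 °C. Stimulation was scaled between DMSO basal and 50 nM 1α,25-dihydroxyvitamin D3.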

[5] = qHTS assay for small molecule activators of the nuclear factor-kappa B (NF-kB) signaling pathway (AID 651749; active means well fitted activation curve with a large enough effect in the signal ratio; the % refers to the signal ratio; further: series mostly up to about 77 µM); settings: NF-kB-bla ME-180 cells, beta-lactamase FRET ratio, 16 h; activation: stronger effect = higher value
Method in brief: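 NF-kB-bla ME-180 cells, 2,000/well; 23 nL compound or DMSO pinned; 16 hr, 37C/5% CO2; beta-lactamase FRET read-out.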

[6] = target: Peroxisome proliferator-activated receptor alpha (Homo sapiens) (UniProt Q07869); experiment: qHTS assay for small molecule agonists of the peroxisome proliferator-activated receptor alpha (PPARalpha) signaling pathway (AID 651778); settings: PathHunter PPARalpha complementation, chemiluminescence, 6 h; max response: stronger effect = higher value
Method in brief: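 Enzyme-fragment complementation assay in which ligand-bound PPARalpha translocates and forms an active enzyme that generates chemiluminescence. Cells were plated overnight, exposed to compound for 6 hr at 37 C, and then given detection reagent for 60 min at room temperature.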

[7] = qHTS assay for cell viability of HEK293 cells (AID 743288); settings: ATP luminescence (CellTiter-Glo), 18 h; max response: stronger effect = lower value; further: nearly all actives have a fitted effect of over 50% in size; further: potency means the concentration at half of the fitted maximal effect
Method in brief: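 Viable-cell counts were inferred from luciferase-based ATP content in HEK293 cells seeded at 2,000/well, pre-incubated ≥5 h, then dosed with DMSO-solubilised compounds for 18 h at 37 C.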

[8] = target: Estrogen receptor (Homo sapiens) (UniProt P03372); experiment: qHTS assay for small molecule antagonists of estrogen receptor alpha signaling (AID 588513; active means well fitted curve in the direction sought with a large enough effect in the signal ratio, with a control signal flat, not every such curve was filed as active; the % refers to the signal ratio; further: potency means the concentration at half of the fitted maximal effect)
Method in brief: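 Fluorescence from CCF4 substrate after 2 h at room temperature gave reporter activity; cells had been exposed to compound and 0.5nM 17-beta-estradiol for 18 h at 37 C. Hill-equation fitting yielded IC50 and maximal response.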

[9] = target: Glucocorticoid receptor (Homo sapiens) (UniProt P04150); experiment: qHTS assay for small molecule agonists of glucocorticoid receptor signaling (AID 588532; active means well fitted curve in the direction sought with a large enough effect in the signal ratio, with a control signal flat; the % refers to the signal ratio); settings: HeLa MMTV-bla, beta-lactamase ratio, agonist, 18 h; activation: stronger effect = higher value, percent of dexamethasone control, DMSO zero
Method in brief: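 MMTV-bla HeLa beta-lactamase reporter cells in 1% charcoal/dextran FBS medium, compounds up to 92 uM for 18 h at 37 C, CCF4 readout; normalized to 0.1 uM dexamethasone (100%), EC50 and efficacy from Hill fits.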

[10] = target: Thyroid hormone receptor beta (Homo sapiens) (UniProt P10828); experiment: qHTS assay for small molecule agonists of thyroid hormone receptor beta signaling (AID 588545; calls by dose curve)
Method in brief: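 Efficacy and EC50 values derive from Hill fits of qHTS titration data, normalized to 10 nM T3 and DMSO-only wells. HEK 293 reporter cells were stimulated for 18 hrs at 37 C, with beta-lactamase activity measured by CCF4 fluorescence.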

[11] = qHTS assay for environmental chemicals that activate the Aryl hydrocarbon Receptor (AhR) signaling pathway (AID 651777); settings: 1A2-DRE human hepatoma cells, luciferase, 24 h; activation: stronger effect = higher value; further: nearly all actives have a fitted effect of over 15% in size
Method in brief: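 Stable CYP1A2 promoter/DRE-luciferase human hepatoma line treated 24 hr; One-Glo luminescence, 30 min RT.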

[12] = qHTS assay for small molecule agonists of the antioxidant response element (ARE) signaling pathway measured by Nrf2-dependant transcriptional activity - cell viability counter screen (AID 720653; active means well fitted curve in the direction sought with a large enough effect in the repeat runs; an effect the other way counts as inactive or inconclusive; further: potency means the concentration at half of the fitted maximal effect); settings: ARE-bla HepG2 viability, CellTiter-Glo ATP luminescence, 16 h; max response: stronger effect = lower value
Method in brief: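 ARE-bla HepG2 cells treated with compounds for 16 h at 37C; this counter screen measures viability as intracellular ATP by CellTiter-Glo luminescence after 30 min at room temperature.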

[13] = qHTS assay for cell viability of the p53RE-bla HCT-116 cell line (AID 743292); further: nearly all actives have a fitted effect of over 55% in size
Method in brief: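 Readout: CellTiter-Glo luminescence after 30 min RT. Treatment: compounds in DMSO, 16 h, 37 C. Cells: CellSensor p53RE-bla HCT-116, 4,000/well, preincubated 5 h.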

[14] = target: Peroxisome proliferator-activated receptor gamma (Homo sapiens) (UniProt P37231); experiment: qHTS assay for small molecule agonists of peroxisome proliferator-activated receptor gamma signaling (AID 588536; active means well fitted curve in the direction sought with a large enough effect in the signal ratio, with a control signal flat, not every such curve was filed as active; the % refers to the signal ratio)
Method in brief: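 Using GeneBLAzer HEK293 cells, response was quantified by CCF4 fluorescence and normalized between basal DMSO (0%) and rosiglitazone 2 uM (100%); curves yielded half-maximal stimulation concentration and efficacy.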

[15] = target: Vitamin D3 receptor (Homo sapiens) (UniProt P11473); experiment: qHTS assay for small molecule antagonists of vitamin D receptor signaling (AID 588541; calls by dose curve;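 further: receptor activated by calcitriol during compound treatment; series mostly up to about 77 µM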)
Method in brief: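 VDR-UAS-bla HEK293T cells in 2% charcoal-stripped FBS were stimulated with 1-alpha,25-dihydroxyvitamin D3 (3 nM final) plus compound for 16 h at 37 C. The beta-lactamase CCF4 readout was normalized to 50 nM agonist and DMSO, and Hill fits gave IC50.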

[16] = qHTS assay for small molecule activators of the p53 signaling pathway (AID 651743; active means well fitted activation curve with a large enough effect in the signal ratio, not every such curve was filed as active; the % refers to the signal ratio; further: series mostly up to about 92 µM); settings: HCT-116 p53RE-bla, beta-lactamase FRET ratio, 16 h; activation: stronger effect = higher value
Method in brief: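 Reporter: beta-lactamase driven by p53 response elements, stably integrated in HCT-116 cells. Cells seeded at 4,000/well, 5 h preincubation, compound (DMSO) 16 h at 37 C; B/G FRET substrate 2 h RT; fluorescence intensity read.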

[17] = qHTS assay for small molecule agonists of the antioxidant response element (ARE) signaling pathway measured by Nrf2-dependant transcriptional activity (AID 720636; active means well fitted curve in the direction sought with a large enough effect in the repeat runs; an effect the other way counts as inactive or inconclusive;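 further: HepG2 cells with an ARE-driven luciferase reporter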)
Method in brief: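 Reporter gene assay, HepG2 ARE-luc: 16 hr compound, 37 C, 5% CO2; read-out luciferase luminescence.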

[18] = qHTS assay for small molecule antagonists of retinoid X receptor alpha signaling (AID 588546; active means well fitted inhibition curve with a large enough effect in the signal ratio, with a control signal flat, not every such curve was filed as active; the % refers to the signal ratio; further: potency means the concentration at half of the fitted maximal effect;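 on max response: cells stimulated with 9-cis-retinoic acid as agonist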); settings: HEK293T RXRa-UAS-bla, beta-lactamase ratio, antagonist mode; measured here: W530 green channel, cytotoxicity proxy
Method in brief: (§1)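 Beta-lactamase reporter inhibition, read as CCF4 fluorescence ratio (ex 405, em 460/530 nm) after 2 h at RT. HEK293T UAS-bla cells, 2500/well, were stimulated with 9-cis-RA at 500 or 100 nM final alongside test compound for 18 h at 37 C.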

[19] = target: Retinoic acid receptor RXR-alpha (Homo sapiens) (UniProt P19793); experiment: as above; settings: HEK293T RXRa-UAS-bla, beta-lactamase ratio, antagonist mode
Method in brief: as §1

Peroxisome proliferator-activated receptor delta (Homo sapiens), sequence (Q03181 whole entry, looked up): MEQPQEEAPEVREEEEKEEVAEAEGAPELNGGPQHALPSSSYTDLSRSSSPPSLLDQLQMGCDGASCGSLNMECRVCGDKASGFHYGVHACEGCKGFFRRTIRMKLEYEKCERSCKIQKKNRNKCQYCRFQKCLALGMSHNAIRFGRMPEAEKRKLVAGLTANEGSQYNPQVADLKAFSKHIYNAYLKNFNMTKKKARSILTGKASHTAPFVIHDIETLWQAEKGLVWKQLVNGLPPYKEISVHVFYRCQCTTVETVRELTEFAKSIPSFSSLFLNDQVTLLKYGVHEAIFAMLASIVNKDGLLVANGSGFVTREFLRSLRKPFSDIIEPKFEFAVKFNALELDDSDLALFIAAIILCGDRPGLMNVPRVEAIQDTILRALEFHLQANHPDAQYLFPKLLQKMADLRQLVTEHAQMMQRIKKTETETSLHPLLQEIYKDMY
Thyroid hormone receptor beta (Homo sapiens), sequence (P10828 whole entry, looked up): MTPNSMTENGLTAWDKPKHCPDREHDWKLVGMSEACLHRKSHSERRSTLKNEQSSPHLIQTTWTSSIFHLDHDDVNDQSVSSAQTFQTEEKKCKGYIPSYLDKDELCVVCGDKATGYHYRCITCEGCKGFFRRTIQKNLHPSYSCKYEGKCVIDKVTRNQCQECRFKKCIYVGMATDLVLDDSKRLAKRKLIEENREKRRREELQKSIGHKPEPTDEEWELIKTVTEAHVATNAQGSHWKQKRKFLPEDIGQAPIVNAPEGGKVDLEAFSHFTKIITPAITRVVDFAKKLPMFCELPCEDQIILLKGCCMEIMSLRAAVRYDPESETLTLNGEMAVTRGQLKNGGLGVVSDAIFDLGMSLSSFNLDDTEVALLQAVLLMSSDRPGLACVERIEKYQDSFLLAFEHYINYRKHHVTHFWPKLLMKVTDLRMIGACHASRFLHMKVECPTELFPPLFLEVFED
Cytochrome P450 3A4 (Homo sapiens), sequence (P08684 whole entry, looked up): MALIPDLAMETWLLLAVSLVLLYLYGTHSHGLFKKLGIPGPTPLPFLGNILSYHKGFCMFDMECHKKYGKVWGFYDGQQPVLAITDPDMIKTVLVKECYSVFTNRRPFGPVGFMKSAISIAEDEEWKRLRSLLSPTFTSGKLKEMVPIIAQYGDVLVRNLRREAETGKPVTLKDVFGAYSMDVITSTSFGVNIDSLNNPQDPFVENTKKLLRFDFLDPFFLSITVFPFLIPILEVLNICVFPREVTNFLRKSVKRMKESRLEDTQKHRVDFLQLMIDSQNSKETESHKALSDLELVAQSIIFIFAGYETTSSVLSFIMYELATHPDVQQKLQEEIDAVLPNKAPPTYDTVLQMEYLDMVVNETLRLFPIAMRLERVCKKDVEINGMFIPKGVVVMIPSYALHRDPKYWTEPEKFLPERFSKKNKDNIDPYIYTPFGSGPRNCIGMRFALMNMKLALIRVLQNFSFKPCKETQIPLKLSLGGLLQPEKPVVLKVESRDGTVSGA
Estrogen receptor (Homo sapiens), sequence (P03372 whole entry, looked up): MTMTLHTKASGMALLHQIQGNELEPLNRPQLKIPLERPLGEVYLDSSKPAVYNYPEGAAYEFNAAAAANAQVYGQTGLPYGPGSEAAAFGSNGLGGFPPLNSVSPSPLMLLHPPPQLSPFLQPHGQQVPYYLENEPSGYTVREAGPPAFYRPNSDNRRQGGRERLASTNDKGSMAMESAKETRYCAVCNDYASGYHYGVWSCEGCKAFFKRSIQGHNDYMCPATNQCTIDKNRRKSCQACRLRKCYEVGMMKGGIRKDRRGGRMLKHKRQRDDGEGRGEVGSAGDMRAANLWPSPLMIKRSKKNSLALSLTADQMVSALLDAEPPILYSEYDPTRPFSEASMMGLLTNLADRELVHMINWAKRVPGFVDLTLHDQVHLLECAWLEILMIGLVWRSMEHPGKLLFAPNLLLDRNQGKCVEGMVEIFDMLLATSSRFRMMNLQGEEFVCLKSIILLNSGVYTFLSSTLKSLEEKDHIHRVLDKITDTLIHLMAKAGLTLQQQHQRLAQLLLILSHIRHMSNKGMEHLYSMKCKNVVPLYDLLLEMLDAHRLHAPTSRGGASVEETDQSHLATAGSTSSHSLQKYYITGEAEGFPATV
Vitamin D3 receptor (Homo sapiens), sequence (P11473 whole entry, looked up): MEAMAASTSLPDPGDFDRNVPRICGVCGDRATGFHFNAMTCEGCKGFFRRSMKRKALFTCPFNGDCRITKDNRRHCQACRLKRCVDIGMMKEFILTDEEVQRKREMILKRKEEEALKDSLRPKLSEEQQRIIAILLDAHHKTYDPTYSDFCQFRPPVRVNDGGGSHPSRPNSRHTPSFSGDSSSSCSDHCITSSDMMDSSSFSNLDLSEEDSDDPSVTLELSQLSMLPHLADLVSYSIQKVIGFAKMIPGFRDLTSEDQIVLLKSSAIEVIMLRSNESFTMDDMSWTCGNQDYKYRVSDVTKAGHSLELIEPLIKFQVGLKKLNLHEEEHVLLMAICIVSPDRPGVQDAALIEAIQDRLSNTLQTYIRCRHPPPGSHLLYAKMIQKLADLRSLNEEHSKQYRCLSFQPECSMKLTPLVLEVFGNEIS
Peroxisome proliferator-activated receptor alpha (Homo sapiens), sequence (Q07869 whole entry, looked up, the tested form may be a part): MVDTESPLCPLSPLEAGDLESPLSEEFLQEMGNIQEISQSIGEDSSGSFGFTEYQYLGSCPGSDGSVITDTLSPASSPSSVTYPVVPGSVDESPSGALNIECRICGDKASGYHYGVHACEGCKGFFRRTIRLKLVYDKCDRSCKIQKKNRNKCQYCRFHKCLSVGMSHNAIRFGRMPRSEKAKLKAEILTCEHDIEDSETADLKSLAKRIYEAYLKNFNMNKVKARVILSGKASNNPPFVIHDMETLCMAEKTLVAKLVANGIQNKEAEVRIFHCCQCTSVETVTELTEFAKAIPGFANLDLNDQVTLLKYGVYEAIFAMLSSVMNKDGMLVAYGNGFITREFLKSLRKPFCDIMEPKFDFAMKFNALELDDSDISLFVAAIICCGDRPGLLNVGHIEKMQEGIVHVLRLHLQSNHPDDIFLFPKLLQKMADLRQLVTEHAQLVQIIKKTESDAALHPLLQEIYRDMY
Retinoic acid receptor RXR-alpha (Homo sapiens), sequence (P19793 whole entry, looked up): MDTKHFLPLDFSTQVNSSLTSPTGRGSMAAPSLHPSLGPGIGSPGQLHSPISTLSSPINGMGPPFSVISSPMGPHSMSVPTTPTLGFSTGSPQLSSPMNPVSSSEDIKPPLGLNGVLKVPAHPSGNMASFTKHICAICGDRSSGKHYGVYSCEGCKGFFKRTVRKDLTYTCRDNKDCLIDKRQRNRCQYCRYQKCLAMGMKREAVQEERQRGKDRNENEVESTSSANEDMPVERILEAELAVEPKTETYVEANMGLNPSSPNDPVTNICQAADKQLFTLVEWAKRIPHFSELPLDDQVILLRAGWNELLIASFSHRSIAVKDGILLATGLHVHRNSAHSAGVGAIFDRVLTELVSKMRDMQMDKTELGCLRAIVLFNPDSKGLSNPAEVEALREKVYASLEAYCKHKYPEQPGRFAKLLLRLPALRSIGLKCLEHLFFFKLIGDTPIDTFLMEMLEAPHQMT
Glucocorticoid receptor (Homo sapiens), sequence (P04150 whole entry, looked up): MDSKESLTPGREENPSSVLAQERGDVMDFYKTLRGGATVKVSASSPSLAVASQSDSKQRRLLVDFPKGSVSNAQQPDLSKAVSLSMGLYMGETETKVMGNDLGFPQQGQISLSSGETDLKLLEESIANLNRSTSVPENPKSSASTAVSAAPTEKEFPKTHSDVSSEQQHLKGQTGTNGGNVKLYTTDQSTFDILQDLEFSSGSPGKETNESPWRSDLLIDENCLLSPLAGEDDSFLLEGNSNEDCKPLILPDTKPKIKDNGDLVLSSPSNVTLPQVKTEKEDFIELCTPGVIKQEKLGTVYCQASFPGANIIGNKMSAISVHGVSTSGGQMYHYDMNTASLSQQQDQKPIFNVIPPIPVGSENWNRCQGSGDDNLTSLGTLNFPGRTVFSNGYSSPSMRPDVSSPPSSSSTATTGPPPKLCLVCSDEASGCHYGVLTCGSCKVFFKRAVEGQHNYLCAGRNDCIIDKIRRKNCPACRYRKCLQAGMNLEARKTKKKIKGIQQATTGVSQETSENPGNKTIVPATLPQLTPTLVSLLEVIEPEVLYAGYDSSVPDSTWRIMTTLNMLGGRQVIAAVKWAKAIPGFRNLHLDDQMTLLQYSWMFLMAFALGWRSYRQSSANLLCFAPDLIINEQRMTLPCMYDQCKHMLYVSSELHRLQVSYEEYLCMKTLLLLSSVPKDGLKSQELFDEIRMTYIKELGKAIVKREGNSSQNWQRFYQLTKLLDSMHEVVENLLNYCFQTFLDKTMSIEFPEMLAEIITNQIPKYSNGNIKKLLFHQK
Peroxisome proliferator-activated receptor gamma (Homo sapiens), sequence (P37231 whole entry, looked up): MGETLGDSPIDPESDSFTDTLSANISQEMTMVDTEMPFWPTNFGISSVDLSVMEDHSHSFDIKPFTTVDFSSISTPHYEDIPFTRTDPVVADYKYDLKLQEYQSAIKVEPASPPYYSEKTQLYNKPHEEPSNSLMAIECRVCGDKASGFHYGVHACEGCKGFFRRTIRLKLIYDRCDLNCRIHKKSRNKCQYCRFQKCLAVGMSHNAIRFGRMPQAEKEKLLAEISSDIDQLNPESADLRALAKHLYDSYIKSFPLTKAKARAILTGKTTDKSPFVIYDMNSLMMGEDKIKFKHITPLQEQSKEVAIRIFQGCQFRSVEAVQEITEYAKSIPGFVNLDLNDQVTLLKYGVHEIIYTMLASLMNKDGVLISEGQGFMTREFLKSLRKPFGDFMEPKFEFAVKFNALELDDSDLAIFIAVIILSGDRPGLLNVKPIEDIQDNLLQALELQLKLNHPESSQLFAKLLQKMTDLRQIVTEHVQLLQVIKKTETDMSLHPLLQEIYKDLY

O=C1C=C2C(=CCOC2O)O1 (configuration not stated)
Potency [1]: inactive | Potency [2]: inactive | outcome [3]: inactive | outcome [4]: inactive | activation [5]: 2.18% (inactive) | max response [6]: 0.776% (inactive) | Potency [7]: 8.91 µM (active)

COC(=O)/C(C)=C\CC12OC(C)(C)C3CC(C=C4C(=O)c5c(OC)c6c(c(CC=C(C)C)c5OC431)OC(C)(CCC=C(C)C)C=C6)C2=O (configuration not stated)
Potency [1]: 3.16 µM (active)

CC(=O)Oc1c2c(c(CC=C(C)C)c3c1C(=O)C1=CC4CC5C(C)(C)OC(C/C=C(\C)C(=O)O)(C4=O)[C@]15O3)OC(C)(CCC=C(C)C)C=C2 (some centres not stated)
Potency [1]: 12.6 µM (active)

CN1[C@H]2CC(OC(=O)[C@H](CO)c3ccccc3)C[C@H]1[C@H]1O[C@H]12 (some centres not stated)
outcome [3]: inactive

CC(=O)OCC1=C(C(=O)O)N2C(=O)C(NC(=O)CCCC(N)C(=O)O)C2SC1 (configuration not stated)
Potency [1]: inactive

CC1CC(Cl)CCC1C(=O)OC(C)(C)C (configuration not stated)
Potency [1]: inactive

CN(C)C1C(=O)C(C(N)=O)=C(O)[C@@]2(O)C(=O)C3=C(O)c4c(O)cccc4[C@@](C)(O)C3CC12 (some centres not stated)
Potency [1]: inactive

COc1ccc(C(=O)O)cc1OC
Potency [1]: inactive

CCC1C(=O)OC[C@H]1Cc1cncn1C (some centres not stated)
Potency [1]: 20 µM (active)

C[C@@]12C=CC(=O)C=C1CCC1C2CC[C@]2(C)C(=O)CCC12 (some centres not stated)
Potency [1]: inactive

CN(CCC(N)CC(=O)NC1C=CC(n2ccc(N)nc2=O)OC1C(=O)O)C(=N)N (configuration not stated)
Potency [1]: 0.199 µM (active)

CC1(C)C(C(Cl)Cl)C2(Cl)C(Cl)C(Cl)C1(Cl)C2(Cl)Cl (configuration not stated)
Potency [1]: 7.94 µM (active)

CCC1C2CC3C4N(C)c5ccccc5[C@]45CC(C2C5O)N3C1O (some centres not stated)
Potency [1]: inactive

CC(C)N(C(=O)CCl)c1ccccc1
Potency [1]: inactive | Potency [8]: 15.8 µM [inhibitor] (active) | activation [9]: -11.4% (inactive) | outcome [4]: inactive | Potency [10]: inactive | activation [11]: -1.87% (inactive) | max response [6]: -1.12% (inactive) | Potency [12]: 39.8 µM (active) | Potency [13]: inactive

CSc1nc(NC(C)C)nc(NC(C)C)n1
Potency [1]: inactive | Potency [2]: inactive | Potency [14]: inactive | Potency [15]: inactive | outcome [4]: inactive | activation [16]: -3.76% (inactive) | activation [11]: -2.16% (inactive) | max response [6]: 8.44% (inactive) | Potency [17]: inactive | max response [12]: 9.37% (inactive) | max response [7]: 2.18% (inactive)

CCCCN(CC)c1c([N+](=O)[O-])cc(C(F)(F)F)cc1[N+](=O)[O-]
activation [9]: -5.8% (inactive) | outcome [3]: inactive | Potency [15]: inactive | outcome [4]: inactive | Potency [10]: inactive | max response [18]: -9.26% | max response [19]: -14% (inactive) | activation [16]: -2.46% (inactive) | activation [5]: -1.55% (inactive) | activation [11]: -0.444% (inactive) | max response [6]: -2.71% (inactive) | Potency [17]: inactive | max response [12]: -14.4% (inactive) | max response [7]: -10.2% (inactive) | Potency [13]: inactive

NCC(N)C(=O)c1ccccc1 (configuration not stated)
Potency [1]: inactive

COc1ccc(CC2NC[C@H](O)[C@H]2OC(C)=O)cc1 (some centres not stated)
Potency [1]: inactive

CC(C)=O
outcome [3]: inactive

CC(CO)NC(=O)C1C=C2c3cccc4[nH]cc(c34)C[C@H]2N(C)C1 (some centres not stated)
Potency [1]: inactive

OCC1OC(n2cnc3cc(Cl)c(Cl)cc32)C(O)C1O (configuration not stated)
Potency [1]: inactive

CC(=O)OC1C2CCC3C1(CC(O)[C@@]1(O)[C@@H](CC(O)C1(C)C)[C@]3(C)O)C[C@@]2(C)O (some centres not stated)
Potency [1]: inactive

N#Cc1c(Cl)c(Cl)c(Cl)c(C#N)c1Cl
Potency [1]: 3.16 µM (active) | Potency [10]: inactive | max response [18]: -33.7% | Potency [19]: 7.08 µM (active) | max response [6]: -3.28% (inactive) | Potency [17]: inactive | Potency [12]: 70.8 µM (active) | Potency [7]: 15.8 µM (active)

O=C1CC[C@]2(O)C3Cc4ccc(O)c5c4C2(CCN3CC2CC2)C1O5 (some centres not stated)
Potency [1]: inactive

COc1cc2c(cc1OC)-c1c(O)c(OC)cc3c1[C@H](C2)N(C)CC3
Potency [1]: 7.94 µM (active)

O=CN1CC2CC(C1)c1cccc(=O)n1C2 (configuration not stated)
Potency [1]: inactive

c1cc2c(cc1[C@H]1OC[C@@H]3[C@H]1CO[C@H]3c1ccc3c(c1)OCO3)OCO2
Potency [1]: 0.794 µM (active)
